# Laboratory results as given in PubChem BioAssay (NCI).
# About 79,000 compounds went through this panel and 15% of them were active in at least one assay; those are over-represented in the sample as a whole. Unmarked numbers belong to inactive results. Active and inactive are the calls of the source. Cut-off read from the data, not from the text of the source: active = growth inhibition above about 70%; inactive = the rest.
# Legend:
# [1] = NCI Yeast Anticancer Drug Screen. Data for the rad52 strain (AID 147);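 note: 0% = growth of vehicle-treated control cultures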; conditions: S. cerevisiae rad52 mutant growth inhibition, active compounds read high
# Summary of the method: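 DNA repair-defective yeast; compound exposure; growth scored against vehicle controls.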
# [2] = NCI Yeast Anticancer Drug Screen. Data for the wt1 strain (AID 149);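 note: 0% = growth of vehicle-treated wt1 cultures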; conditions: S. cerevisiae wt1 strain (SPY 50644) growth inhibition, active compounds read high
# Summary of the method: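 wt1 strain grown with compound or vehicle; inhibition taken from the growth difference.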
# [3] = NCI Yeast Anticancer Drug Screen. Data for the rad50EPP+ strain (AID 151);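 note: 0% = growth of vehicle-treated control cultures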; conditions: S. cerevisiae rad50 mutant strain, active compounds read high
# Summary of the method: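 rad50EPP+ yeast treated with test compounds. Readout: growth vs vehicle control.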
# [4] = NCI Yeast Anticancer Drug Screen. Data for the mgt1 strain (AID 153); conditions: S. cerevisiae mgt1 mutant growth inhibition, active compounds read high
# Summary of the method: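 Growth inhibition relative to vehicle controls was scored for the mgt1 yeast strain after compound exposure.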
# [5] = NCI Yeast Anticancer Drug Screen. Data for the rad50 strain (AID 155);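 note: 0% = growth of vehicle-only cultures of the same strain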; conditions: S. cerevisiae rad50 strain growth inhibition, active compounds read high
# Summary of the method: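 DNA repair mutant yeast, compound exposure, growth read-out; inhibition is taken relative to vehicle.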
# [6] = NCI Yeast Anticancer Drug Screen. Data for the mec2-1 strain (AID 157); conditions: S. cerevisiae mec2-1 strain, active compounds read high
# Summary of the method: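 Growth inhibition is read against vehicle-treated controls after compound exposure of the mec2-1 yeast strain, which is defective in DNA damage repair or cell cycle control.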
# [7] = NCI Yeast Anticancer Drug Screen. Data for the rad14 strain (AID 159);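 note: 0% = growth of vehicle-treated control cultures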; conditions: S. cerevisiae rad14 strain growth inhibition, active compounds read high
# Summary of the method: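 DNA repair-defective yeast, compound-exposed; % growth inhibition derived by comparison with vehicle-treated controls.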
# [8] = NCI Yeast Anticancer Drug Screen. Data for the sgs1 mgt1 strain (AID 161);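 note: 0% = growth of cultures given vehicle only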; conditions: S. cerevisiae sgs1 mgt1 strain, active compounds read high
# Summary of the method: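 Percent growth inhibition was derived by comparing compound-exposed mutant yeast with vehicle-exposed cultures. The strain carries alterations in DNA damage repair.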
# [9] = NCI Yeast Anticancer Drug Screen. Data for the CLN2oe strain (AID 163);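 note: 0% = growth of vehicle-only control cultures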; conditions: S. cerevisiae CLN2oe strain, active compounds read high
# Summary of the method: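 Compound-treated yeast; growth vs vehicle ctrl = % inhibition. Genetically altered strain (cell-cycle control).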
# [10] = NCI Yeast Anticancer Drug Screen. Data for the cln2 rad14 strain (AID 165);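 note: 0% = growth equal to vehicle treated cultures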; conditions: S. cerevisiae cln2 rad14 strain, active compounds read high
# Summary of the method: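 Growth inhibition, relative to vehicle-treated controls, is the read-out. The test organism is a yeast strain with defined genetic alterations, cln2 rad14.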
# [11] = NCI Yeast Anticancer Drug Screen. Data for the bub3 strain (AID 167); conditions: S. cerevisiae bub3 mutant strain, active compounds read high
# Summary of the method: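 In this screen, a yeast mutant lacking normal mitotic checkpoint function is challenged with compound. Relative growth versus vehicle gives the inhibition value.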
# [12] = NCI Yeast Anticancer Drug Screen. Data for the wt2 strain (AID 169);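 note: 0% = growth of vehicle-treated yeast cultures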; conditions: S. cerevisiae wt2 strain growth inhibition, active compounds read high
# Summary of the method: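 Compound exposure of yeast; growth compared with vehicle controls; inhibition reported.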
# [13] = NCI Yeast Anticancer Drug Screen. Data for the mlh1 rad18 strain (AID 175); conditions: S. cerevisiae mlh1 rad18 strain growth inhibition, active compounds read high
# Summary of the method: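 Cells of a genetically altered yeast strain, deficient in DNA damage repair, were treated with compound. Their growth was then compared with that of vehicle-treated cultures to give inhibition.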
# [14] = NCI Yeast Anticancer Drug Screen. Data for the rad18 strain (AID 177); conditions: S. cerevisiae rad18 mutant growth inhibition, active compounds read high
# Summary of the method: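 Compounds are applied to a repair-deficient yeast strain, and growth is compared with that of vehicle-treated cultures to give percent inhibition.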
# [15] = NCI Yeast Anticancer Drug Screen. Data for the mlh1 strain (AID 171);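 note: 0% = growth of vehicle-treated control cultures of the same strain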; conditions: S. cerevisiae mlh1 strain growth inhibition, active compounds read high
# Summary of the method: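 Compounds are applied to a genetically altered yeast strain, and its growth is compared with that of vehicle-treated cultures to give percent inhibition.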
# [16] = NCI Yeast Anticancer Drug Screen. Data for the sgs1 strain (AID 173);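 note: 0% = growth of vehicle-only control cultures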; conditions: S. cerevisiae sgs1 mutant, active compounds read high
# Summary of the method: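 Compounds applied to genetically altered yeast; growth compared with vehicle-treated cultures to give % inhibition.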
# [17] = at 5.0 µM (retest, dose inferred, filed as 0.5)
# [18] = at 50.0 µM (retest, dose inferred, filed as 5.0)
structure (smiles),measurement,setting,value
COc1ccc2oc(-c3ccc(Cl)cc3)c(N3CCN(C)CC3)c2c1,growth inhibition,[1]; at 1.2 µM,-1%
same,growth inhibition,[1]; at 3.7 µM,0%
same,growth inhibition,[1]; at 11.0 µM,91% (active)
same,growth inhibition,[1]; at 33.0 µM,98% (active)
same,growth inhibition,[1]; at 100.0 µM,99% (active)
same,growth inhibition,[2]; at 1.2 µM,-1%
same,growth inhibition,[2]; at 3.7 µM,-3%
same,growth inhibition,[2]; at 11.0 µM,30%
same,growth inhibition,[2]; at 33.0 µM,99% (active)
same,growth inhibition,[2]; at 100.0 µM,99% (active)
same,growth inhibition,[3]; at 1.2 µM,-1%
same,growth inhibition,[3]; at 3.7 µM,-4%
same,growth inhibition,[3]; at 11.0 µM,28%
same,growth inhibition,[3]; at 33.0 µM,99% (active)
same,growth inhibition,[3]; at 100.0 µM,99% (active)
same,growth inhibition,[4]; at 1.2 µM,-2%
same,growth inhibition,[4]; at 3.7 µM,-1%
same,growth inhibition,[4]; at 11.0 µM,99% (active)
same,growth inhibition,[4]; at 33.0 µM,100% (active)
same,growth inhibition,[4]; at 100.0 µM,99% (active)
same,growth inhibition,[5]; at 1.2 µM,-3%
same,growth inhibition,[5]; at 3.7 µM,0%
same,growth inhibition,[5]; [17],79% (active)
same,growth inhibition,[5]; at 11.0 µM,94% (active)
same,growth inhibition,[5]; at 33.0 µM,99% (active)
same,growth inhibition,[5]; [18],99% (active)
same,growth inhibition,[5]; at 50.0 µM,56.3%
same,growth inhibition,[5]; at 100.0 µM,99% (active)
same,growth inhibition,[6]; at 1.2 µM,-3%
same,growth inhibition,[6]; at 3.7 µM,-3%
same,growth inhibition,[6]; [17],9%
same,growth inhibition,[6]; at 11.0 µM,87% (active)
same,growth inhibition,[6]; at 33.0 µM,98% (active)
same,growth inhibition,[6]; [18],100% (active)
same,growth inhibition,[6]; at 50.0 µM,54.7%
same,growth inhibition,[6]; at 100.0 µM,99% (active)
same,growth inhibition,[7]; at 1.2 µM,0%
same,growth inhibition,[7]; at 3.7 µM,13%
same,growth inhibition,[7]; at 11.0 µM,99% (active)
same,growth inhibition,[7]; at 33.0 µM,99% (active)
same,growth inhibition,[7]; at 100.0 µM,99% (active)
same,growth inhibition,[8]; [17],23%
same,growth inhibition,[8]; [18],100% (active)
same,growth inhibition,[8]; at 50.0 µM,58.5%
same,growth inhibition,[9]; at 1.2 µM,-6%
same,growth inhibition,[9]; at 3.7 µM,-5%
same,growth inhibition,[9]; at 11.0 µM,98% (active)
same,growth inhibition,[9]; at 33.0 µM,99% (active)
same,growth inhibition,[9]; at 100.0 µM,98% (active)
same,growth inhibition,[10]; [17],17%
same,growth inhibition,[10]; [18],98% (active)
same,growth inhibition,[10]; at 50.0 µM,99.5% (active)
same,growth inhibition,[11]; at 1.2 µM,-3%
same,growth inhibition,[11]; at 3.7 µM,-6%
same,growth inhibition,[11]; [17],17%
same,growth inhibition,[11]; at 11.0 µM,98% (active)
same,growth inhibition,[11]; at 33.0 µM,99% (active)
same,growth inhibition,[11]; [18],99% (active)
same,growth inhibition,[11]; at 50.0 µM,62.1%
same,growth inhibition,[11]; at 100.0 µM,99% (active)
same,growth inhibition,[12]; at 1.2 µM,0%
same,growth inhibition,[12]; at 3.7 µM,-3%
same,growth inhibition,[12]; at 11.0 µM,97% (active)
same,growth inhibition,[12]; at 33.0 µM,99% (active)
same,growth inhibition,[12]; at 100.0 µM,99% (active)
same,growth inhibition,[13]; [17],59%
same,growth inhibition,[13]; [18],99% (active)
same,growth inhibition,[13]; at 50.0 µM,51.5%
same,growth inhibition,[14]; at 1.2 µM,1%
same,growth inhibition,[14]; at 3.7 µM,4%
same,growth inhibition,[14]; at 11.0 µM,91% (active)
same,growth inhibition,[14]; at 33.0 µM,99% (active)
same,growth inhibition,[14]; at 100.0 µM,99% (active)
O=NN(CCCl)C(=O)NCCCl,growth inhibition,[1]; at 1.2 µM,0%
same,growth inhibition,[1]; at 3.7 µM,1%
same,growth inhibition,[1]; at 11.0 µM,6%
same,growth inhibition,[1]; at 33.0 µM,13%
same,growth inhibition,[1]; at 100.0 µM,51%
same,growth inhibition,[2]; at 1.2 µM,-1%
same,growth inhibition,[2]; at 3.7 µM,-2%
same,growth inhibition,[2]; at 11.0 µM,-1%
same,growth inhibition,[2]; at 33.0 µM,0%
same,growth inhibition,[2]; at 100.0 µM,-16%
same,growth inhibition,[3]; at 1.2 µM,-3%
same,growth inhibition,[3]; at 3.7 µM,-1%
same,growth inhibition,[3]; at 11.0 µM,5%
same,growth inhibition,[3]; at 33.0 µM,30%
same,growth inhibition,[3]; at 100.0 µM,76% (active)
same,growth inhibition,[4]; at 1.2 µM,-3%
same,growth inhibition,[4]; at 3.7 µM,-2%
same,growth inhibition,[4]; at 11.0 µM,0%
same,growth inhibition,[4]; at 33.0 µM,2%
same,growth inhibition,[4]; at 100.0 µM,3%
same,growth inhibition,[5]; at 1.2 µM,0%
same,growth inhibition,[5]; at 3.7 µM,0%
same,growth inhibition,[5]; at 11.0 µM,6%
same,growth inhibition,[5]; at 33.0 µM,15%
same,growth inhibition,[5]; at 50.0 µM,35.6%
same,growth inhibition,[5]; at 100.0 µM,53%
same,growth inhibition,[6]; at 1.2 µM,-2%
same,growth inhibition,[6]; at 3.7 µM,0%
same,growth inhibition,[6]; at 11.0 µM,1%
same,growth inhibition,[6]; at 33.0 µM,4%
same,growth inhibition,[6]; at 50.0 µM,-4.3%
same,growth inhibition,[6]; at 100.0 µM,15%
same,growth inhibition,[7]; at 1.2 µM,-2%
same,growth inhibition,[7]; at 3.7 µM,1%
same,growth inhibition,[7]; at 11.0 µM,3%
same,growth inhibition,[7]; at 33.0 µM,3%
same,growth inhibition,[7]; at 100.0 µM,11%
same,growth inhibition,[8]; at 50.0 µM,6.75%
same,growth inhibition,[9]; at 1.2 µM,-10%
same,growth inhibition,[9]; at 3.7 µM,-5%
same,growth inhibition,[9]; at 11.0 µM,-6%
same,growth inhibition,[9]; at 33.0 µM,-5%
same,growth inhibition,[9]; at 100.0 µM,0%
same,growth inhibition,[10]; at 50.0 µM,2.3%
same,growth inhibition,[11]; at 1.2 µM,2%
same,growth inhibition,[11]; at 3.7 µM,-2%
same,growth inhibition,[11]; at 11.0 µM,0%
same,growth inhibition,[11]; at 33.0 µM,-6%
same,growth inhibition,[11]; at 50.0 µM,-10.8%
same,growth inhibition,[11]; at 100.0 µM,3%
same,growth inhibition,[12]; at 1.2 µM,-3%
same,growth inhibition,[12]; at 3.7 µM,-3%
same,growth inhibition,[12]; at 11.0 µM,-3%
same,growth inhibition,[12]; at 33.0 µM,0%
same,growth inhibition,[12]; at 100.0 µM,3%
same,growth inhibition,[15]; at 1.2 µM,-1%
same,growth inhibition,[15]; at 3.7 µM,-2%
same,growth inhibition,[15]; at 11.0 µM,-2%
same,growth inhibition,[15]; at 33.0 µM,1%
same,growth inhibition,[15]; at 100.0 µM,8%
same,growth inhibition,[16]; at 1.2 µM,-2%
same,growth inhibition,[16]; at 3.7 µM,-1%
same,growth inhibition,[16]; at 11.0 µM,1%
same,growth inhibition,[16]; at 33.0 µM,10%
same,growth inhibition,[16]; at 100.0 µM,33%
same,growth inhibition,[13]; at 50.0 µM,43%
same,growth inhibition,[14]; at 1.2 µM,4%
same,growth inhibition,[14]; at 3.7 µM,13%
same,growth inhibition,[14]; at 11.0 µM,45%
same,growth inhibition,[14]; at 33.0 µM,85% (active)
same,growth inhibition,[14]; at 100.0 µM,94% (active)
